Source: PubChem BioAssay (National Center for Advancing Translational Sciences (NCATS))
A selection: hits, their analogues and other compounds. The true share with any hit is near 12%.
Pf growth 48h: P. falciparum growth inhibition at 48 hours (one generation) | P. falciparum luciferase growth in erythrocytes, 48 h | Potency, µM (titrated, usually from 28.7 µM), usual class: inhibitors | hit rate 5.9% among 310,000
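A one-generation exposure of luciferase-tagged malaria parasites in RPMI 1640/Albumax erythrocyte culture, 37 C and 5% CO2. Inhibition is inferred from decreased luminescence after adding detection reagent.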
HCV inhibitor: inhibitors of hepatitis C virus infection. AID 651820. Huh7.5.1 HCVcc-Cre infection, luciferase reporter, 44 h. hit rate 3.4% among 340,000. Potency, µM (titrated, usually from 41.8 µM), hits mostly inhibitors
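Luciferase read-out (15 sec integration) after a 15 min room-temperature substrate step quantifies HCVcc-Cre infection. Cells, 1,000 per well, had compound added 4 h post-plating, then virus at ~0.5 moi, and were cultured 44 h.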
Pf growth 96h: P. falciparum growth inhibition at 96 hour, primary screen for plastid delayed-death inhibitors. P. falciparum luciferase reporter growth, 96 h. hit rate 6.9% among 320,000. AID 504834. Potency, µM (doses to about 28.7 µM), actives largely listed as inhibitors
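Compounds incubated with erythrocytes infected by luciferase-expressing P. falciparum (2% hematocrit, 0.05% parasitemia final) for 96 hours, 37 C in 5% CO2. Growth inhibition scored as decreased luciferase luminescence.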
AMA1-RON2 inh: AMA1-RON2 (P. falciparum) interaction inhibition; AlphaScreen AMA1-biotinylated RON2 peptide binding; Potency, µM (series often up to 58.2 µM), hits mostly inhibitors; hit rate 0.2% among 360,000; note: nearly all actives have a fitted effect of over 45% in size
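AMA1 (3D7) with his tag at 25 nM final met compounds first, then biotinylated RON2 peptide at 25 nM; detection used donor plus acceptor beads, 10 µg/mL apiece, read by AlphaScreen after 30 min at room temperature.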
SARS PLP yeast: blocks SARS-CoV papain-like protease in a yeast assay; hit rate 0.19% among 330,000; S. cerevisiae expressing SARS-CoV PLpro, growth rescue; Potency, µM (series often up to 32.9 µM), usual class: activators; AID 485353; calls by dose curve; note: nearly all actives have a fitted effect of over 55% in size
NS1 function inh: inhibitors of influenza NS1 protein function. AID 2326. hit rate 0.4% among 270,000. Potency, µM (top dose mostly 46.1 µM); calls by dose curve; note: actives are rising curves; nearly all actives have a fitted effect of over 50% in size
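Compounds were scored for reversing the slow growth caused by influenza A NS1 in S. cerevisiae, measured by optical density at 600 nm. Assay medium contained 2% galactose at pH 6.0; NS1-free yeast of the same strain were the positive control.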
Of the large screens only hits and unclear results are named; the others gave an inactive call. Unless noted, calls come from the whole dose curve; as a rule, active = well fitted curve in the direction sought with a large enough effect; inconclusive = small, poorly fitted or top-dose-only effect, or another doubt; inactive = no such curve, though single readings can be large; an effect the other way counts as inactive or inconclusive.

NCCS	HCV inhibitor 0.56µM
S=C(NCCOCCOCCNC(=S)Nc1ccccc1)Nc1ccccc1	Pf growth 48h 6.6µM
CN(CCOc1ccccc1)CC(=O)Nc1ccc(S(=O)(=O)N2CCCC2)cc1	Pf growth 96h inconclusive
CN(C)Cc1ccccc1Sc1ccc2c(c1)CCCC2	AMA1-RON2 inh inconclusive (no result: Pf growth 48h, Pf growth 96h, SARS PLP yeast, NS1 function inh)
CCO[C@H]1OC(C(=O)N2CCN(Cc3ccc4c(c3)OCO4)CC2)=C[C@@H](C(C)(C)C)[C@@H]1CCCO	Pf growth 48h 6.57µM, Pf growth 96h inconclusive
CCN(CC)c1ccc(/C=N/NC(=O)c2cccc(S(=O)(=O)N3CCOCC3)c2)c(O)c1	Pf growth 48h 10µM, HCV inhibitor inconclusive, Pf growth 96h inconclusive
CCOC(=O)CSc1ncnc2c1cnn2-c1ccc(C)cc1	Pf growth 96h 13µM
CCN(CC)c1ccc(C=Nc2cccc(S(=O)(=O)N3CCOCC3)c2)c(O)c1	none (no result: Pf growth 48h, Pf growth 96h, NS1 function inh)
Cc1ccc(S(=O)(=O)N2CCC(NC(=O)OC(C)C)CC2)cc1	none (no result: NS1 function inh)
C#CCOc1ccc(C2C3=C(CC(C)(C)CC3=O)N(CC(=O)O)C3=C2C(=O)CC(C)(C)C3)cc1OC	Pf growth 96h inconclusive
C[C@@H](C(=O)NC1CCCC1)N1C(=O)N2CCc3c([nH]c4ccccc34)[C@@]2(C)C1=O	HCV inhibitor 10µM
CC1(C)CSC(=NCc2ccccc2)N1	HCV inhibitor 10µM
Cn1c(=O)c2c(ncn2CC(=O)Nc2cc(S(=O)(=O)N3CCCCC3)ccc2O)n(C)c1=O	none (no result: Pf growth 48h, Pf growth 96h, NS1 function inh)
CCCCNCCCOc1cc(Cl)ccc1Cl	Pf growth 96h 6.6µM (no result: Pf growth 48h)
COc1ccc(F)c(-c2nc(CN3CCN(C(=O)c4ccco4)CC3)c(C)o2)c1	none
CC1CCc2ccccc2N1CC(=O)Nc1cccc(S(=O)(=O)N2CCCC2)c1 (configuration not stated)	Pf growth 48h 12µM, HCV inhibitor 32µM, Pf growth 96h inconclusive, AMA1-RON2 inh inconclusive (no result: NS1 function inh)
O=C(c1cccc([N+](=O)[O-])c1)N1CCCC(C(=O)N2CCc3ccccc3C2)C1 (configuration not stated)	none
COc1ccc(N(C(=O)c2ccco2)C(C(=O)NC2CCCC2)c2ccncc2)cc1 (configuration not stated)	HCV inhibitor inconclusive
CCC(Sc1ccc2nnc(-c3ccc(OC)c(OC)c3)n2n1)C(=O)O (configuration not stated)	Pf growth 96h inconclusive (no result: Pf growth 48h)
CC(=O)c1c(C)[nH]c(C(=O)OCc2ccccc2F)c1C	HCV inhibitor 17.8µM (no result: NS1 function inh)
CCOC(=O)CNC(=O)CSc1ncnc2c1cnn2-c1ccc(C)cc1	Pf growth 96h 8.3µM
O=C(CN1CCCCC1)Nc1cc(S(=O)(=O)N2CCOCC2)ccc1N1CCCC1	Pf growth 96h inconclusive (no result: NS1 function inh)
COc1ccc(C(C(=O)NC2CCCCC2)N(C(=O)c2ccccn2)c2cccnc2)cc1 (configuration not stated)	none
COC(C(=O)C(O)C(C)O)C1Cc2cc3cc(OC4CC(OC5CC(O)C(O)C(C)O5)C(O)C(C)O4)c(C)c(O)c3c(O)c2C(=O)C1OC1CC(OC2CC(OC3CC(O)C(OC)C(C)O3)C(O)C(C)O2)C(O)C(C)O1 (configuration not stated)	HCV inhibitor 1µM (no result: Pf growth 48h, Pf growth 96h, SARS PLP yeast, NS1 function inh)
CCC(=O)N1c2ccccc2NC2=C(C(=O)CC(C)(C)C2)C1c1ccc(O)c(OC)c1 (configuration not stated)	none
CNc1nc(-c2ccccc2)c2sccc2n1	none (no result: Pf growth 48h, HCV inhibitor, Pf growth 96h, SARS PLP yeast, NS1 function inh)
CC1CCCCC1NC(=O)C1CCN(c2c3c(nc4ncnn24)CCC3)CC1 (configuration not stated)	Pf growth 48h 9.3µM, HCV inhibitor inconclusive, SARS PLP yeast inconclusive
COc1ccccc1CCC(=O)Nc1cccc(S(=O)(=O)N2CCCC2)c1	Pf growth 48h inconclusive, Pf growth 96h inconclusive
O=C(CS(=O)c1ccc(F)cc1)N1CCOCC1 (configuration not stated)	none
S=C(NCCN1CCOCC1)Nc1ccccc1Cl	none
COc1ccc(C2C3=C(CC(C)(C)CC3=O)N(C)C3=C2C(=O)CC(C)(C)C3)cc1OC	Pf growth 96h 13.1µM
Cc1c(/C=N\NC(=O)C2(C)CC2(Cl)Cl)cnn1C (configuration not stated)	none
COC(=O)C1=C(c2ccc(F)cc2OCc2ccccc2)C[C@@H]2CC[C@H]1N2C(=O)N1CCCCC1	Pf growth 48h inconclusive, HCV inhibitor inconclusive, Pf growth 96h inconclusive (no result: NS1 function inh)
O=C(Nc1ccn(Cc2ccccc2F)n1)c1ccc(COc2ccccc2Cl)cc1	Pf growth 48h inconclusive, HCV inhibitor 16µM (no result: Pf growth 96h)
CCOc1ccccc1N(CC(=O)Nc1cccc2ccccc12)S(C)(=O)=O	none
COC(C(=O)C(O)C(C)O)C1Cc2cc3cc(OC4CC(OC5CC(O)C(O)C(C)O5)C(O)C(C)O4)c(C)c(O)c3c(O)c2C(=O)C1OC1CC(OC2CC(OC3CC(C)(O)C(O)C(C)O3)C(O)C(C)O2)C(O)C(C)O1 (configuration not stated)	Pf growth 48h 0.06µM, Pf growth 96h 1.9µM (no result: HCV inhibitor, AMA1-RON2 inh, SARS PLP yeast, NS1 function inh)
COc1cc(NC(=O)c2ccco2)c(C(=O)OCC(=O)c2c[nH]c3ccccc23)cc1OC	Pf growth 48h 4.1µM, HCV inhibitor inconclusive, Pf growth 96h 2.3µM, NS1 function inh inconclusive
Cc1cccc(NC(=O)CN(C)C(C)C(=O)Nc2ccc(S(=O)(=O)N3CCCC3)cc2)c1C (configuration not stated)	Pf growth 48h 13µM, HCV inhibitor inconclusive, Pf growth 96h inconclusive (no result: NS1 function inh)
C=CCc1cc(Cl)ccc1OCCCNC(C)C	Pf growth 48h inconclusive, HCV inhibitor inconclusive
Cc1c(N=Cc2ccco2)c(=O)n(-c2ccccc2)n1C	HCV inhibitor inconclusive
CCN1CCN(CC(=O)Nc2cc(S(=O)(=O)N3CCCCC3)ccc2Cl)CC1	none (no result: Pf growth 48h, Pf growth 96h, NS1 function inh)
COc1ccc(C(C(=O)NC2CCCC2)N(C(=O)c2ccoc2C)c2ccc(C)cc2)cc1 (configuration not stated)	Pf growth 48h 10µM, Pf growth 96h inconclusive
CCCCCc1ccc(OCCCC[n+]2ccccc2)c(CCCCC)c1	Pf growth 48h 0.93µM (no result: NS1 function inh)
c1ccc(-c2nc3nonc3c3nc4ccccc4n23)cc1	Pf growth 96h 13.1µM
[O-]c1ccccc1-[n+]1c(-c2ccccc2)cc(-c2ccccc2)cc1-c1ccccc1	Pf growth 48h 1.3µM, HCV inhibitor 6.3µM, Pf growth 96h 0.33µM (no result: NS1 function inh)
CN(CC(=O)Nc1cccc(F)c1)CC(=O)Nc1cccc(S(=O)(=O)N2CCCCC2)c1	Pf growth 48h 12µM, HCV inhibitor inconclusive, Pf growth 96h inconclusive (no result: NS1 function inh)
